The source of these data is PubChem BioAssay (Tox21).

SMILES strings stand for the structures. Results filed as inconclusive are left out. Where a call stands in place of a potency, no number is given. Unmarked numbers belong to inactive results. Activity calls are given as the source filed them. Calls come from the whole dose curve.
Potency is the fitted concentration of half-maximal effect.

For this assay, the target named is 5-hydroxytryptamine receptor 2A (Homo sapiens) (UniProt P28223). Nature of the assay: 5-hydroxytryptamine receptor 2A (HTR2A) small molecule antagonists, cell-based qHTS assay (AID 1963586). Note: nearly all actives have a fitted effect of over 45% in size. Particulars: HTR2A-CHO cells, DOI-induced calcium flux, fluorescence; series mostly up to 61.5 µM. The text has this: National Center for Advancing Translational Sciences [NCATS]
Sequence of 5-hydroxytryptamine receptor 2A (Homo sapiens) (P28223 whole entry, looked up): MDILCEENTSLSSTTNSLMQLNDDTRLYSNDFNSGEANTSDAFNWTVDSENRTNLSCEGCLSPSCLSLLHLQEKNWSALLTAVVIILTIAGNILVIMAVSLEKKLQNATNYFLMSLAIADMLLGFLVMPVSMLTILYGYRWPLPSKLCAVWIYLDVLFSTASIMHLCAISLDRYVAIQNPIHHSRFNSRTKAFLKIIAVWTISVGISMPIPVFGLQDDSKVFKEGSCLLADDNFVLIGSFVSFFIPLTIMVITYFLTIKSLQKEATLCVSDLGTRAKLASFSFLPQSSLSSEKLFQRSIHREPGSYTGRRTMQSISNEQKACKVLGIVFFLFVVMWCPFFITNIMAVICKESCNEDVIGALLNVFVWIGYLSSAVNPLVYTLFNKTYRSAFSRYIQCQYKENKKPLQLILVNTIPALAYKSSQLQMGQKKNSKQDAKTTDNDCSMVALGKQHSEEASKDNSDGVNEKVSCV
Division of Preclinical Innovation [DPI]
U.S. Environmental Protection Agency [EPA]
National Institutes of Environmental Health Sciences [NIEHS]
National Toxicology Program [NTP]
U.S. Food and Drug Administration [FDA]
The HTR2A receptor is a subtype of the 5-HT2 receptor that belongs to the serotonin receptor family and is a G protein-coupled receptor (GPCR). The HTR2A-CHO cell line stably expressing human 5-hydroxytryptamine receptor 2A (HTR2A) can be used for screening antagonists of interactions between 5-HT2 and its ligands. The HTR2A-CHO calcium flux assay is a homogeneous fluorescence-based assay for detecting the intracellular calcium level using FDSS kinetic plate reader system.
Tox21 Assay Protocol Summary:
HTR2A-CHO cells were dispensed at 2000 cells/3uL/well in 1536-well black-clear bottom plates using a Multidrop Dispenser. After the assay plates were incubated at a 37 C/5% CO2 incubator for 18 h, 3 uL of Dye Loading Buffer was transferred to the assay plate by a Flying Reagent Dispenser. The assay plates were incubated at 37 C for 1h. For antagonist mode, 23 nL of compounds dissolved in DMSO, positive controls or DMSO only was transferred to the assay plate by a pin tool. After 5 min incubation at room temperature, 1.5 uL of 4-Iodo-2,5-dimethoxy-alpha-methylbenzeneethanamine hydrochloride (DOI) at 4nM was added to each well. The fluorescence intensity in the plates was measured using FDSS 7000EX kinetic plate reader for 3 min at 1 sec intervals.
With `N=C(N)N`, the Potency result was “inactive”. With `Cc1ccc(C(N)=O)cc1N`, the Potency result was “inactive”.

With `CC[C@]12CCCN3CCc4c(n(c5ccccc45)C(=O)C1)[C@@H]32`, the Potency result was “inactive”.

In the case of `Cc1oc2c(NC(=O)c3c(Cl)cccc3Cl)cccc2c1C(C)(C)O`, the Potency entry was “inactive”. `CCc1c(C)cc(N)c(CC)c1N`: the Potency entry is “inactive”. For `Cc1nc2c([nH]1)c(=O)n(C)c(=O)n2Cc1ccco1`, the Potency entry is “inactive”. On to `C[C@@H](Oc1ccc(CNC(=O)c2cccnc2Oc2ccc3c(c2)OCO3)c(F)c1)C(=O)O`, for which the Potency result is “inactive”. Still for that read-out and setting: the entry for `CCCCCCCCCCCCN1CCCC1=O` is “inactive”; for `O=C(O)/C=C/c1ccc(O)c(O)c1` it is “inactive”; for `CCc1ccc2c(c1)C(=O)c1ccccc1C2=O` it is “inactive”. On to `CC1(C)CCC[C@]2(C)[C@H]3CCO[C@]3(C)CC[C@@H]12`, for which the Potency result was “inactive”.

As for `O=C1Nc2ccc(Cl)cc2[C@@](C#CC2CC2)(C(F)(F)F)O1`, the Potency was 14.5 µM (active). For `CS(=O)(=O)c1ccc([C@@H](CC2CCCC2)C(=O)Nc2cnccn2)cc1Cl`, the Potency result was “inactive”. Still for that read-out and setting: the entry for `O=C1c2ccccc2-c2ccccc21` is “inactive”; for `O=S(=O)(O)c1cc(Cl)c(Cl)cc1Cl` it is “inactive”; for `Cc1ccc(C(C)(C)C)c(O)c1` it is “inactive”. For the molecule `Clc1cccc(Cl)n1`, the Potency entry is “inactive”.

`CC=O`: the Potency result is “inactive”.

With `CC(=O)/C=C/C=C1/C2CCC(C2)C1(C)C` (stereo not given), the Potency entry was “inactive”. Take `COC(C)=O`: the Potency entry was “inactive”.

Consider `C=C/C=C/C=C/CCCCC`, for which the activity, negative = inhibition is -10.4% [at 12.7 µM].

For `Cc1cccc(NC(=S)N(C)C)c1`, the Potency entry is “inactive”. For `Cn1c(N)nc2nc[nH]c2c1=O`, the Potency result is “inactive”. Turning to `CCc1cc(C2=C(C(=O)O)N(c3ccccc3C(F)(F)F)S(=O)(=O)c3ccccc32)cc2c1OCO2`, the Potency entry is “inactive”. Still for that read-out and setting: the entry for `C=CC(=O)OCC1CC2CC1C1CCC(COC(=O)C=C)C21` (stereo not given) is “inactive”. As to `CN(C)Cc1cc(C(C)(C)C)c(O)c(C(C)(C)C)c1`, the Potency is 3.75 µM (active). For `CCCCCC[C@@H](O)C/C=C\CCCCCCCC(=O)O`, the Potency result was “inactive”.

`CCN=C1C=CC(=C(c2ccc(N(CC)CC)cc2)c2ccc(N(CC)CC)cc2)c2ccccc21`: the Potency result was “inactive”. For `Cc1ccc(O)c2ncccc12`, the Potency result was “inactive”. Same read-out and setting: the entry for `CCCc1ccc(OCC(=O)N2CCN(C(=O)COc3ccc(CCC)cc3OC)CC2)c(OC)c1` is “inactive”; for `C=Cc1ccc(C(C)(C)C)cc1` it is “inactive”.

For `CCCCCC(CO)CCC` (stereo not given), the Potency entry is “inactive”.

`CC(=O)/C(C)=C/C1C(C)=CCCC1(C)C` (stereo not given): the Potency entry is “inactive”. With `Cc1ccc(C=O)cc1C`, the Potency result is “inactive”. Turning to `CCCCCCCCCCCCCCC`, the Potency result was “inactive”. Turning to `Cc1ccc(Nc2c(F)cccc2Cl)c(CC(=O)O)c1`, the Potency entry was “inactive”. For the molecule `CC/C=C/CCCCCCCCCCOC(C)=O`, the Potency result was “inactive”.

On to `C[C@H](NC(CCc1ccccc1)C(=O)O)C(=O)N1CCC[C@H]1C(=O)O` (stereo not given in full), for which the Potency entry was “inactive”. With `Cc1ccc(C(C)OC(=O)C2(C)CCC(C(=O)O)C2(C)C)cc1` (stereo not given), the Potency result is “inactive”. Same read-out and setting: as for `COc1nccnc1NS(=O)(=O)c1ccc(N)cc1`, the entry is “inactive”.
